Compound activity deposited in PubChem by National Center for Advancing Translational Sciences (NCATS).
RE007 growth inh – less growth of the S. pombe RE007 Vpr strain. S. pombe RE007 Vpr strain, BacTiter-Glo ATP luminescence, 24 h. Potency, µM (doses to about 92.2 µM), inactives show top-dose activity change, negative = less growth, hits mostly inhibitors. 0.21% of 360,000 active. AID 651644; active means well fitted falling curve with a large enough effect; inconclusive means small, poorly fitted or top-dose-only effect; inactive means no such curve, though single readings can be large or run the other way; further: nearly all actives have a fitted effect of over 50% in size
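Fission yeast RE007 carrying one integrated HIV-1 vpr copy, seeded at OD 0.01 in PMG+AL medium with 23 nL pinned compound. Grown 24 h at 30 degrees; viability read by BacTiter-Glo luminescence after 5 min.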
FMDV inh – antivirals against foot and mouth disease virus; FMDV antiviral cell-based qHTS; Potency, µM (titrated, usually from 57.9 µM), without a hit: at the highest dose activity change, negative = inhibition, hits mostly inhibitors; 1.2% of 410,000 active; calls by dose curve; tested in HEK293T cells; further: read-out not given here; nearly all actives have a fitted effect of over 45% in size
Sm TGR inh – blocks Schistosoma mansoni thioredoxin glutathione reductase; Q962Y6; purified TGR, DTNB reduction, TNB absorbance 405 nm; Potency, µM (doses to about 114 µM), for inactives: top-dose activity change, negative = inhibition, usual class: inhibitors; 3% of 360,000 active; AID 485364; further: nearly all actives have a fitted effect of over 60% in size
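Kinetic colorimetric format: TGR-catalysed, NADPH-driven DTNB reduction monitored via TNB absorbance. Enzyme dispensed at 20 nM; compound exposure 15 min at room temperature before reaction start.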
TbPYK inhibitor – T. brucei pyruvate kinase inhibition; AID 624173; Potency, µM (titrated, usually from 76.8 µM), without a hit: at the highest dose activity, negative = inhibition, actives largely listed as inhibitors; TbPYK enzyme, Kinase-Glo Plus ATP luminescence, 45 min; 0.12% of 410,000 active; Q57TT1; further: nearly all actives have a fitted effect of over 50% in size
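T. brucei PYK with substrate was exposed to pin-transferred compounds across a concentration series, then started with 130 uM ADP (final). After 45 min at room temperature, Kinase-Glo Plus luminescence was read, normalized and curve-fitted.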
An asterisk follows results filed as active; ? = inconclusive; . = no result given; ! = not confirmed by another sample; [ ] = remark or other dose. A selection: hits, their analogues and other compounds. The true share with any hit is near 3.7%. Unless noted, the call rests on the fitted dose curve; in most records, active means well fitted curve in the direction sought with a large enough effect; inconclusive means small, poorly fitted or top-dose-only effect, or another doubt; inactive means no such curve, though single readings can be large; an effect the other way counts as inactive or inconclusive. On the % scale 0 is the no-effect control and ±100 the full control effect; potency means the concentration at half of the fitted maximal effect.

SMILES | RE007 growth inh | FMDV inh | Sm TGR inh | TbPYK inhibitor
COc1ccc2[nH]c(C)c(C(=O)CN3CCOCC3)c2c1 | -10% | -27% | 45µM* | -6%
CN1CCN(c2ncc3nc(-c4cccs4)c(=O)n(CCc4ccccc4)c3n2)CC1 | . | -18% | . | .
Cc1ccc2c(CN3CCCCC3C)cc(=O)oc2c1 (configuration not stated) | 18% | 15% | 2% | -6%
Cc1ccc(NC(=S)Nc2ccc3cn[nH]c3c2)cc1C | -5% | 10% | -9% | -7%
Cc1c(C(O)CN2CCN(Cc3ccc4c(c3)OCO4)CC2)c2ccccc2n1C (configuration not stated) | -12% | -14% | 28µM* | -7%
COc1ccc2cc(CN(C(=O)c3cc(C)nn3C)C3CC3)c(-c3ccc(Cl)cc3)nc2c1 | . | -19% | . | .
Cc1cc(C)c(NC(=O)Cn2nc(-c3ccncc3)ccc2=O)c(C)c1 | . | -22% | -1% | -6%
CSc1ncccc1C(=O)NCC1Cc2cc(-c3cnccn3)ccc2O1 (configuration not stated) | . | -8% | . | .
COC1C(OC(=O)c2ccc(C)[nH]2)C(O)C(Oc2ccc3c(O)c(NC(=O)c4ccc(O)c(CC=C(C)C)c4)c(=O)oc3c2Cl)OC1(C)C (configuration not stated) | 7% | 40µM* | 2% | -1%
Cc1ccc(-c2nnc(Cc3ccc(Cl)cc3)o2)cc1 | -18% | 56% | 0% | 1%
CC(C)c1onc(C(=O)Nc2cccnc2Cl)c1[N+](=O)[O-] | -4% | -5% | 45µM* | 9%
Cc1ccc(-c2ccc(C3C(C#N)=C(N)Oc4n[nH]c(C)c43)o2)cc1 (configuration not stated) | 11% | 22% | -16% | -6%
O=C(Nc1ccc(N2CCOCC2)nc1N1CCOCC1)c1cccc(C(F)(F)F)c1 | 4% | -16% | 7% | -8%
COc1ccccc1NC(CC(=O)c1ccccc1)C(=O)OCC(=O)c1ccc(F)cc1 (configuration not stated) | -13% | 50% | 20µM* | -17%
COc1ccc2nc(N3C(=O)C(O)=C(C(=O)c4ccco4)C3c3ccc(C)o3)sc2c1 (configuration not stated) | -16% | -2% | 32µM* | -14%
COC(=O)[C@@]12C[C@@H](CC(=O)NCC34CC5CC(CC(C5)C3)C4)C(=O)N(Cc3ccccc3)C1=CCC(C)(C)C2 | -16% | -26% | . | .
CC1CC2C3CCC4=CC(=O)C=CC4(C)[C@@]3(F)C(O)CC2(C)[C@@]1(O)C(=O)CCl (some centres not stated) | . | . | . | -20%
CC(=O)Nc1cc2c(c([N+](=O)[O-])c1C)C(C)(C)CC2(C)C | -10% | 0% | . | -4%
COc1ccc(C(=O)Nc2nc3n(n2)C(c2ccc(Cl)cc2)C=C(c2ccccc2)N3)cc1OC (configuration not stated) | . | ? | 22µM* | 1%
CC(C)Oc1ccc(C(=O)N2CCN(CCc3ccccn3)CC2)cc1 | . | -2% | 1% | 2%
CN1CCCN(CC(O)COCc2cccs2)CC1 (configuration not stated) | 0% | -6% | 50µM* | 12%
COc1ccc2[nH]cc(CCNc3ncncc3-c3ccccc3C)c2c1 | . | 20µM* | . | .
COc1ccc(OC)c(CCNC(=O)c2csc3c2CCCCC3)c1 | . | 33% | -6% | -1%
C[C@]12CC[C@@H]3c4ccc(OC(=O)N(CCCl)CCCl)cc4CC[C@H]3[C@@H]1CC[C@@H]2OP(=O)(O)O | . | . | . | -7%
C=CCN1C(=O)C(CC(C)C)NC1=S (configuration not stated) | . | . | . | -2%
SMILES | RE007 growth inh | FMDV inh | Sm TGR inh | TbPYK inhibitor
COc1ccc(-c2cc3nc(C)c(CCC(=O)N4CCN(c5cc(C)ccc5C)CC4)c(C)n3n2)c(OC)c1 | . | 28µM* | 3% | 2%
Cc1c(C(=O)Nc2ccc(C(C)C)cc2)sc2nc3n(c(=O)c12)CCC3 | . | ? | -8% | 2%
Cc1c(CCOC(=O)C23CC4CC(CC(C4)C2)C3)sc[n+]1CC#N | -13% | ? | 4.5µM* | 2%
O=C(Nc1nc2ccccc2s1)c1cnccn1 | -25% | . | -6% | -16%
O=C(C[n+]1ccc(C(=O)NCc2ccccc2)cc1)c1ccc(OC(F)F)cc1 | 6% | -3% | 1% | 4%
Cc1cccc(-c2oc3ccccc3c2C#CCCCCO)c1 | 6% | -10% | ? | -1%
CCC(Cc1ccccc1)NC(=O)c1ccc2nc(N3CCC(C)CC3)sc2c1 (configuration not stated) | . | ? | 4% | -5%
Cc1cccc(Oc2nc3c(C)cccn3c(=O)c2/C=C(\C#N)c2nc3ccccc3[nH]2)c1 | . | 7% | -10% | -4%
COC(=O)c1c(OCCN2CCCCC2)cc(=O)n2c1CCN(Cc1cccc3nccnc13)CC2 | . | 2% | . | .
CN1C(=O)C(=Cc2ccc(N3CCCCCC3)o2)C(=O)N(C)C1=S | -14% | -18% | 35µM* | ?
CCCCS(=O)(=O)c1oc(-c2cccs2)nc1S(=O)(=O)c1ccc(F)cc1 | . | 32µM* | 1.6µM* | 1%
O=C(CCN1CC2CCC(CC2)C1)c1cccs1 | -12% | 25µM* | . | -23%
Cc1cc(C)nc(/N=C(\N)Nc2cccc(OCc3ccccc3)c2)n1 | -2% | 32µM* | -25% | 6%
COc1ccc(CCNc2ncnc3c2cnn3-c2cc(Cl)ccc2C)cc1 | . | 18µM* | 24% | 6%
O=C(COC(=O)c1nc(Cl)ccc1Cl)c1ccc[nH]1 | 1% | -8% | 5% | 1%
COc1ccc(OC)c(CCNC(=O)c2cc3cccc4c3n2CCS4)c1 | . | 4.5µM* | 3% | 5%[15.4 µM]
COCCCNC(=O)C1CCN(Cc2cc3ccccc3n2Cc2cccc(Cl)c2)CC1 | . | -25% | 1% | 3%
O=C(CSc1nnc(-c2cccs2)o1)c1cccs1 | 4% | . | -13% | 0%
Cc1cc(C(=O)CSc2nnc(-c3cccs3)o2)c(C)n1-c1ccccc1 | 5% | 11µM* | -16% | 0%
O=C(OC(C(=O)NCc1cccs1)c1ccccc1Cl)c1ccco1 (configuration not stated) | 2% | . | 45µM* | -21%
CN1CCc2cc(Cl)c(O)cc2[C@@H](c2ccccc2)C1 | 5%[18.4 µM] | 1.3µM*! | -7% | -9%
CCOc1cc(/C=N\Nc2ncc(F)c(N3CCOCC3)n2)ccc1Oc1nc(Cl)ncc1F | -8% | 16µM* | 6% | -10%
CC(=O)N(C)c1ccc(NC(=S)NC(=O)/C=C/c2ccco2)cc1 | 10% | 18% | 28µM* | 6%
COC(=O)c1ccc2c(c1)sc(=NC(=O)CCS(=O)(=O)c1ccccc1)n2C | 9% | -9% | 32µM* | -3%
COc1ccc(-c2nc(CS(=O)CC(=O)NCCc3ccc(OC)c(OC)c3)c(C)o2)cc1 (configuration not stated) | -3% | -10% | ? | -2%
